Assay outcomes from PubChem.
ADAM10 inh: inhibitors of human ADAM10 | O14672 | recombinant ADAM10, EDANS/DABCYL FRET peptide cleavage, 3 h | inhibition, % at 7 µM | hit rate 0.62% among 370,000 | AID 720582;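 active means inhibition above a per-campaign cutoff equal to the mean of compounds falling between control-based bounds plus 3 SD, cut at about 20% in these data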;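 further: 0% = DMSO wells while the 100% control is not disclosed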
NRP1-CendR mod: NRP-1/CendR interaction modulation. FAM-RPARPAR peptide binding to NRP-1, fluorescence polarization. inhibition, % at 25 µM. hit rate 0.85% among 360,000;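 active means inhibition or corrected inhibition above about 18%, plus a signal ratio from 0.5 to 1.5, limit read from the data, passing the limit was not always enough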
A3G deaminase: APOBEC3G (human) deaminase inhibition | recombinant A3G, ssDNA deamination FAM/TAMRA fluorescence | inhibition, % at 20 µM | hit rate 0.28% among 330,000;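 active means inhibition of at least 40% at 20 µM, with no more than 30% in the related APOBEC3A deaminase screen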;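 further: plate controls were DMSO wells with A3G for no effect and wells lacking A3G enzyme for full effect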
Target sequence (Q9HC16 whole entry, looked up): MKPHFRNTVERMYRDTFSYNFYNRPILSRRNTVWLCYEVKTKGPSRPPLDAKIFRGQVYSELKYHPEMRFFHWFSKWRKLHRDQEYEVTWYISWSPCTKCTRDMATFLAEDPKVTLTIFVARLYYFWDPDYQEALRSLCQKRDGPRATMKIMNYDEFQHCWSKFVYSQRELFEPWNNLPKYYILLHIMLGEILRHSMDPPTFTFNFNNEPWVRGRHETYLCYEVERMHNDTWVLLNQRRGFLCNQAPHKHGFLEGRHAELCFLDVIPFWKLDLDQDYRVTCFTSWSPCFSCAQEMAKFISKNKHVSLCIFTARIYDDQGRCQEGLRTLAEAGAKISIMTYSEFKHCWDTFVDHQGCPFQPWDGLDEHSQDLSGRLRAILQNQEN
ADAM17 inh: ADAM17 inhibition, QFRET primary screen | inhibition, % at 6.95 µM | hit rate 0.83% among 370,000 | AID 720648 | P78536 | recombinant ADAM17, EDANS/DABCYL FRET peptide cleavage;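 active means inhibition above the mean of compounds lying between control limits plus 3 SD, set per campaign, cut at about 8.5% in these data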;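 further: 0% = DMSO-only wells as the low control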
A3A deaminase: human APOBEC3A DNA deaminase inhibition | recombinant A3A, FAM/TAMRA ssDNA deamination fluorescence | hit rate 0.41% among 330,000 | P31941 | inhibition, % at 20 µM;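 active means at least 40% inhibition at 20 µM here, with at most 30% in a related deaminase screen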;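 further: plate controls were A3A with DMSO for no effect and wells lacking A3A enzyme for full effect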
Target sequence (P31941 whole entry, looked up): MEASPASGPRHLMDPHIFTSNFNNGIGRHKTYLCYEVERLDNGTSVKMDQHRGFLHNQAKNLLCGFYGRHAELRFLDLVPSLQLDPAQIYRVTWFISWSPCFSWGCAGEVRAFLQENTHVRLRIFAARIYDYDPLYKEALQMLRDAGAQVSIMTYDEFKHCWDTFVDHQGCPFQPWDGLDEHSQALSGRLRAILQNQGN
ADAM10 ctr: ADAM10 inhibition, counter-screen for ADAM17 exosite hits; inhibition, % at 6.95 µM; recombinant ADAM10, EDANS/DABCYL FRET peptide cleavage, 3 h; AID 743256; shares compounds with ADAM17 inh; hit rate 47% among 2,900;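 active means mean inhibition over the triplicate runs exceeds the activity threshold set in the earlier primary screen, cut at about 20% in these data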;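 further: 0% = DMSO wells and 100% = marimastat wells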
ADAM17 confirm: human ADAM17 inhibition, confirmation; shares compounds with ADAM17 inh; recombinant ADAM17, EDANS/DABCYL QFRET peptide cleavage; inhibition, % at 6.95 µM; hit rate 65% among 2,900; AID 743257;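 active means mean inhibition across replicates above the hit cutoff set in the primary screen, cut at about 8.5% in these data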;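 further: 0% = DMSO wells and 100% = marimastat wells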
* = called active by the depositor; / = no result shown. Sampled rows, rich in hits. Any-hit rate of the full collection: about 2.4%.

SMILES	ADAM10 inh	NRP1-CendR mod	A3G deaminase	ADAM17 inh	A3A deaminase	ADAM10 ctr	ADAM17 confirm
COC(=O)[C@]12CCCCC=C1N(CCc1ccc(OC)c(OC)c1)C(=O)[C@H](CC(=O)NCc1cccc(C(F)(F)F)c1)C2	13.0	-26.6	/	8.8*	/	24.2*	14.9*
C[C@@H]1CCN(C2CC2)S(=O)(=O)c2ccc(N3CC[C@@H](O)C3)cc2O1	-10.1	/	/	-3.9	/	/	/
CCCCCCN1CCN(C2CN(Cc3cn(Cc4ccc(Cl)cc4)nn3)S(=O)(=O)C2)CC1 (centres undefined)	4.3	-8.2	/	8.9*	/	-3.3	0.4
C[C@H]1O[C@@H](n2c3ccc(Cl)cc3c3ccc4c5cc(Cl)ccc5[nH]c4c32)[C@H](O)[C@H](O)[C@H]1O	-91.9	/	/	-31.7	/	/	/
CCC(C)N(C(=O)c1oc(=O)c2ccccc2c1-c1ccc(C)cc1)C(C)CC (centres undefined)	1.8	/	/	4.9	/	/	/
COCCNC(=O)c1c(N)[nH]c(C(=O)c2ccc(Br)cc2)c1-c1c(OC)ccc2ccccc12	2.9	/	/	-1.9	/	/	/
Cc1ccc(S(=O)(=O)N2CCN(C(=O)COC(=O)c3nc(Cl)ccc3Cl)CC2)c(C)c1	-6.0	5.2	/	-2.3	/	/	/
C[C@@H]1COc2cc(NCCCN3CCOCC3)ccc2S(=O)(=O)N1	-4.9	/	/	-2.8	/	/	/
COc1cc(NC(=O)C/C(C)=N/NC(=O)Cc2ccccc2)c(OC)cc1Cl	7.2	-6.9	-0.6	10.7*	3.0	12.7	11.1*
NS(=O)(=O)c1ccc(NC(=O)/C=C/c2cccs2)cc1	14.9	-6.8	6.7	10.4*	4.5	-6.1	2.8
Cc1c(N)c(C(C)(C)C)cc(C(C)(C)C)c1[N+](=O)[O-]	6.8	0.6	-2.0	2.1	-1.5	/	/
CCOc1ccc(S(=O)(=O)Nc2cc(NS(=O)(=O)c3ccc(OCC)cc3)cc(C(=O)O)c2)cc1	2.9	-29.2	4.5	-3.9	19.9	/	/
Cc1ccccc1OCc1n[nH]c(=S)n1-c1cccc(Cl)c1	17.8	13.7	3.0	3.1	-5.9	/	/
O=C(CSc1nnc(-c2ccccc2)n1-c1ccccc1)NN=C/C=C\c1ccccc1[N+](=O)[O-]	14.4	/	/	8.8*	/	30.5*	16.0*
Cc1ccc(S(=O)(=O)N2CC3(COC(C)(C)OC3)C[C@H]2CON2C(C)(C)CCCC2(C)C)cc1	0.0	/	/	-1.8	/	/	/
Cc1ccc(COc2ccc(Br)cc2/C=N/O)cc1	16.6	9.1	-7.9	8.8*	-2.8	34.0*	16.7*
COc1cccc(CNc2ccc([N+](=O)[O-])cc2C)c1	16.9	-11.4	-5.1	11.8*	-4.1	14.7	12.4*
COc1ccc(CNC(=O)C/C(C)=N/NC(=O)Cc2ccc(OC)c(OC)c2)cc1	17.8	-4.9	-7.5	9.9*	-2.3	-4.6	2.2
O=C(c1ccc(S(=O)(=O)N2CCCC2)cc1)N1CCCCC1	-11.1	-3.7	-3.4	0.9	4.2	/	/
O=C(NCc1cccs1)C1C2C=CC3(CN(Cc4ccccc4)C(=O)C13)O2 (centres undefined)	-4.3	/	/	5.9	/	/	/
CC(CCN1CCC(C(O)(c2ccccc2)c2ccccc2)CC1)Oc1ccc(C#N)c(F)c1 (centres undefined)	2.0	/	/	0.5	/	/	/
C=CCN1[C@H](C)[C@H](c2ccccc2)Oc2cc(Br)ccc2S1(=O)=O	-9.9	/	/	2.5	/	/	/
CN(C)c1ccc(NC(=O)c2ccc(COc3cccc(Cl)c3)o2)cc1	17.2	-12.0	-4.1	10.1*	-5.4	18.5	12.3*
OCC1OC(C(N=Nc2ccccc2)=NNc2ccccc2)C(O)C1O (centres undefined)	-24.5	/	/	-4.8	/	/	/
C/C(=N\N=c1/sc2ccccc2n1C)c1ccc(N2CCOCC2)cc1	4.3	-6.8	-4.9	0.9	-0.6	/	/
SMILES	ADAM10 inh	NRP1-CendR mod	A3G deaminase	ADAM17 inh	A3A deaminase	ADAM10 ctr	ADAM17 confirm
COc1cc(C2CC=C(C(=O)O)C(c3ccccc3F)N2S(=O)(=O)c2ccc(C)cc2)cc(OC)c1OC (centres undefined)	1.8	/	/	0.0	/	/	/
CC(C)CC(=O)c1c(O)cc(O)c2c1OC1=C(C(=O)C(C)(C)C(=O)C1(C)C)C2CC(C)C (centres undefined)	9.7	/	/	9.2*	/	13.4	7.5
COc1ccc(C(CNC(=O)c2cccc(N(C)C)c2)N2CCCC2)cc1 (centres undefined)	2.0	-11.8	-7.0	9.4*	-4.3	-40.8	-3.3
CCOC(=O)C(=O)Cc1nc(OCc2ccccc2)cc(OCc2ccccc2)n1	-3.2	9.0	/	-3.4	/	/	/
O=C(N/N=C/c1cccnc1)c1cc(-c2ccc(Cl)cc2)nc2ccccc12	5.2	3.4	-1.6	-4.9	-0.8	/	/
CC(=O)C1(C(=O)N2CCOCC2)CC(c2ccccc2C(F)(F)F)=NO1 (centres undefined)	-8.6	/	/	-4.7	/	/	/
CC(C)Cn1c(-c2nn(C)cc2Cl)n[nH]c1=S	-76.5	0.8	26.1	0.1	-9.0	/	/
OC(c1cccc(Cl)c1)c1nc(/C=C/c2ccc(C(F)(F)F)cc2)cs1 (centres undefined)	16.1	7.1	/	11.8*	/	1.5	6.3
COc1ccc(C(=O)NCc2ccc3c(c2)cc(C)n3C)cc1	-21.1	13.1	-8.1	1.2	-5.1	/	/
CCc1nnc(SCC(=O)N2CCCc3ccccc32)nc1CC	-3.8	-7.8	-3.6	4.3	-0.8	/	/
CCCc1nc2c(C)cc(Br)cn2c1Cc1ccccc1OC	-30.9	/	/	-9.1	/	/	/
CC(C)(C)c1nc(NC(=O)Nc2ccccc2)sc1Br	19.6	1.9	-4.4	10.7*	-3.6	35.0*	21.1*
O=C(N[C@@H](Cc1ccccc1)C(=O)OCc1ccccc1)c1nc[nH]c1C(=O)N1CCN(c2ccccc2)CC1	18.8	16.7	-9.0	11.3*	-3.3	27.3*	15.1*
CCOc1cc(CNCCO)cc(Br)c1OCc1ccc(Cl)cc1	14.0	8.3	3.4	12.0*	1.5	4.3	4.3
C[C@@H]1CC[C@]2(O[C@H](CCO)C[C@@H](O)[C@@H]2O)O1	7.9	7.0	-9.8	8.8*	-0.5	10.0	4.5
COc1ccccc1N1CCN(S(=O)(=O)c2ccc3c(c2)n(C)c(=O)c(=O)n3C)CC1	-0.8	/	/	-0.2	/	/	/
COc1ccc(CNS(=O)(=O)/C=C/c2ccc(OC)cc2CNC(=O)OC(C)(C)C)cc1	11.3	/	/	9.4*	/	23.5*	9.7*
Cc1cc(NC(=O)COC(=O)C(Nc2ccc(C(F)(F)F)cc2Cl)C(C)C)no1 (centres undefined)	19.6	4.8	0.5	10.1*	-0.1	41.2*	23.6*
COc1cc(S(=O)(=O)NCc2ccccn2)ccc1Cl	9.4	6.1	-0.5	2.5	-3.8	/	/
Nc1[nH]c(C(=O)c2ccccc2)c(-c2ccccn2)c1C(=O)c1c[nH]c2ccccc12	-7.7	/	/	-2.0	/	/	/
